Values joined by “and” are separate entries in the source; they are usually repeats but may differ in a detail not shown here. Equal entries are not always repeated. Inconclusive results are not listed. A structure can be active in one record and inactive in another. Active and inactive are the calls of the source.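 The calls were made as follows, unless noted: active = normalized viability below 100% at a tested concentration; inactive = the rest.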
Columns and labels:
[1] = tested on: Aerobactin synthetase IucA (Klebsiella pneumoniae); test: IucA aerobactin synthetase inhibitors, biochemical, Tocris library, absorbance (AID 1345561; call rule not given here;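 also: 100% = enzyme without compound and 0% = no enzyme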); settings: purified IucA enzyme assay, absorbance (OD) read-out; stronger effect = lower value;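 tested at 8 µM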
[2] = growth inhibition of DIPG glioma cells, dose response, cell-based, SU-DIPG-XVII, MIPE5.0, CellTiter-Glo, qHTS (AID 1347060; cut-off not given, nearly all actives have AC50 up to about 26 µM); settings: SU-DIPG-XVII viability, CellTiter-Glo ATP luminescence
[3] = growth inhibition of DIPG glioma cells, dose response, cell-based, JHH-DIPG-1, MIPE4.0, CellTiter-Glo, qHTS (AID 1347062; cut-off not given, nearly all actives have AC50 up to about 27 µM;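 as to AC50: cells exposed to compound for two days before readout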); settings: JHH-DIPG-1 viability, CellTiter-Glo ATP luminescence
[4] = growth inhibition of DIPG glioma cells, dose response, cell-based, SU-DIPG-XIII, MIPE5.0, CellTiter-Glo, qHTS (AID 1347064; cut-off not given, nearly all actives have AC50 up to about 23 µM); settings: SU-DIPG-XIII viability, CellTiter-Glo ATP luminescence
[5] = SU-DIPG-XXV glioma cell viability, MIPE5.0 library, qHTS (AID 1347068; cut-off not given, nearly all actives have IC50 up to about 30 µM)
[6] = sensitizers of A549 cells to miR-34 induction, primary screen, imaging, A549 dox-inducible miR-34, nuclei and caspase counts (AID 1347080;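 active = compounds whose cell count with miR-34 switched on is under 0.7 times the count with it off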); settings: A549 miR-34 inducible, Hoechst nuclei count, 48 h
[7] = viability rescue of complex I mutant cybrids, primary screen, cell-based, galactose medium, ATP luminescence (AID 1645843;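 active = z-score of at least 1.8 in each of two replicates, scored against plate mean and spread of sample wells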;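 also: positive z means more ATP and so rescue of galactose-driven cybrid death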); settings: complex I mutant cybrid cells, 72 h, stronger effect = higher value
[8] = liver-stage malaria parasite growth inhibition, primary screen, cell-based, HepG2, luciferase luminescence, HepG2 viability (AID 624349; in the data active = parasite load remaining mostly below about 12%, no sharp cut-off; inactive = mostly above about 10%;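 also: 100% = mean of DMSO negative control wells on the same plate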); settings: P. berghei liver stage in HepG2, luciferase luminescence, concentration not given here; parasite load remaining: stronger effect = lower value; viability: measured here: HepG2 viability without parasites
[9] = SU-DIPG-VI glioma cell viability, MIPE4.0 library, CellTiter-Glo luminescence, qHTS (AID 1347066; cut-off not given, nearly all actives have AC50 up to about 30 µM;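 also: cells exposed to compound for 48 hours before readout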); settings: CellTiter-Glo ATP luminescence
[10] = modifiers of HSF1 nuclear foci, imaging, Selleck Cancer Library (AID 1347162; in the data active = plate-normalised HSF1 focus index below about 0.46); settings: human cells, at 10 µM; SSMD: measured here: HSF1 foci SSMD mean; cell count: measured here: cell number; plate-normalised HSF1 focus index: stronger effect = lower value
[11] = survival rescue of mitochondrial mutant cells in low glucose, primary screen, MELAS cybrids, Rieske KO mouse fibroblasts, CellTiter-Glo (AID 1508586;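 active = mean z-score across replicates of 1.96 or higher in either the MELAS or the Rieske mutant cell line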;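 also: z relative to plate mean and SD of compound and empty wells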)
[12] = ovarian cancer cell viability with rucaparib, profiling panel, oncology-focused library, rucaparib conditional (AID 1508598); settings: patient-derived ovarian cancer cells, CellTiter-Glo viability, 144 h, stronger effect = lower value
[13] = growth inhibition of DIPG glioma cells, dose response, cell-based, SU-DIPG-XIII, MIPE4.0, CellTiter-Glo, qHTS (AID 1347061; cut-off not given, nearly all actives have AC50 up to about 37 µM;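 also: cells exposed to compound for 48 hours before readout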); settings: SU-DIPG-XIII viability, CellTiter-Glo ATP luminescence
[14] = JHH-DIPG-1 glioma cell viability, MIPE5.0 library, CellTiter-Glo luminescence, qHTS (AID 1347067; cut-off not given, nearly all actives have AC50 up to about 26 µM;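 also: cells exposed to compound for 48 hours before readout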); settings: JHH-DIPG-1 glioma viability, CellTiter-Glo ATP luminescence
[15] = stronger effect = lower value, cell number ratio, induced over uninduced
[16] = measured here: relative caspase fold change +Dox/-Dox
[17] = measured here: total cells with miR-34 induction, stronger effect = lower value
[18] = measured here: total cells without miR-34 induction
[19] = MELAS cybrid survival, CellTiter-Glo 48 h, stronger effect = higher value
[20] = Rieske KO mouse fibroblast survival, CellTiter-Glo 72 h

COC1CCC(C(=O)c2ccc3nc4c(cc3c2)CCCO4)CC1 (configuration not stated)
1.27: fold change [6, 16]
8170: cell count [6, 17]
active: AC50 [3] 20.9 µM
inactive: remaining activity [1] 99.8% | outcome [2] | outcome [4] | outcome [5] | fold change [6, 15] 0.932 | z-score [7] 0.32
8760: cell count [6, 18]

CS(=O)c1ccc(-c2nc(-c3ccc(F)cc3)c(-c3ccncc3)[nH]2)cc1 (configuration not stated)
76.8%: viability [8]
active: AC50 [3] 15.2 µM
inactive: parasite load remaining [8] 28.5% | remaining activity [1] 113% and 119% | outcome [2] | outcome [4] | outcome [9] | plate-normalised HSF1 focus index [10] 1.16 | z-score [11, 19] -0.617 | viability ([12]; at 0.000305 µM, OCI-C5x cells, with rucaparib 10 µM, 100% = cells with rucaparib alone) 128% | viability ([12]; at 0.000305 µM, OCI-C5x cells, without rucaparib) 139% | viability ([12]; at 0.000305 µM, OCI-P5x cells, with rucaparib 20 µM, 100% = cells with rucaparib alone) 109% | viability ([12]; at 0.000305 µM, OCI-P5x cells, without rucaparib) 111% | viability ([12]; at 0.00122 µM, OCI-C5x cells, with rucaparib 10 µM, 100% = cells with rucaparib alone) 123% | viability ([12]; at 0.00122 µM, OCI-C5x cells, without rucaparib) 135% | viability ([12]; at 0.00122 µM, OCI-P5x cells, with rucaparib 20 µM, 100% = cells with rucaparib alone) 103% | viability ([12]; at 0.00122 µM, OCI-P5x cells, without rucaparib) 107% | viability ([12]; at 0.00488 µM, OCI-C5x cells, with rucaparib 10 µM, 100% = cells with rucaparib alone) 134% | viability ([12]; at 0.00488 µM, OCI-C5x cells, without rucaparib) 139% | viability ([12]; at 0.00488 µM, OCI-P5x cells, with rucaparib 20 µM, 100% = cells with rucaparib alone) 108% | viability ([12]; at 0.00488 µM, OCI-P5x cells, without rucaparib) 111% | viability ([12]; at 0.0195 µM, OCI-C5x cells, with rucaparib 10 µM, 100% = cells with rucaparib alone) 128% | viability ([12]; at 0.0195 µM, OCI-C5x cells, without rucaparib) 145% | viability ([12]; at 0.0195 µM, OCI-P5x cells, with rucaparib 20 µM, 100% = cells with rucaparib alone) 108% | viability ([12]; at 0.0195 µM, OCI-P5x cells, without rucaparib) 108% | viability ([12]; at 0.0781 µM, OCI-C5x cells, with rucaparib 10 µM, 100% = cells with rucaparib alone) 127% | viability ([12]; at 0.0781 µM, OCI-C5x cells, without rucaparib) 164% | viability ([12]; at 0.0781 µM, OCI-P5x cells, with rucaparib 20 µM, 100% = cells with rucaparib alone) 108% | viability ([12]; at 0.0781 µM, OCI-P5x cells, without rucaparib) 112% | viability ([12]; at 0.313 µM, OCI-C5x cells, with rucaparib 10 µM, 100% = cells with rucaparib alone) 129% | viability ([12]; at 0.313 µM, OCI-C5x cells, without rucaparib) 159% | viability ([12]; at 0.313 µM, OCI-P5x cells, with rucaparib 20 µM, 100% = cells with rucaparib alone) 119% | viability ([12]; at 0.313 µM, OCI-P5x cells, without rucaparib) 111% | viability ([12]; at 1.25 µM, OCI-C5x cells, with rucaparib 10 µM, 100% = cells with rucaparib alone) 116% | viability ([12]; at 1.25 µM, OCI-C5x cells, without rucaparib) 166% | viability ([12]; at 1.25 µM, OCI-P5x cells, with rucaparib 20 µM, 100% = cells with rucaparib alone) 130% | viability ([12]; at 1.25 µM, OCI-P5x cells, without rucaparib) 108% | viability ([12]; at 5 µM, OCI-C5x cells, with rucaparib 10 µM, 100% = cells with rucaparib alone) 132% | viability ([12]; at 5 µM, OCI-C5x cells, without rucaparib) 161% | viability ([12]; at 5 µM, OCI-P5x cells, with rucaparib 20 µM, 100% = cells with rucaparib alone) 119% | viability ([12]; at 5 µM, OCI-P5x cells, without rucaparib) 113%
7460: cell count [10]
2.53: SSMD [10]
1.98 (inactive) and 3.42 (active): z-score [7]
0.991: z-score [11, 20]

CN1C(=O)C(Cc2c[nH]c3ccccc23)NC1=S (configuration not stated)
0.523 and 1.02: fold change [6, 16]
96.5%: viability [8]
8780 and 8510: cell count [6, 18]
7350: cell count [10]
inactive: parasite load remaining [8] 48.6% | remaining activity [1] 89.8% | outcome [2] | outcome [13] | outcome [3] | outcome [4] | outcome [9] | outcome [14] | outcome [5] | fold change [6, 15] 0.887 and 0.965 | plate-normalised HSF1 focus index [10] 1.1 | z-score [11, 19] -0.333 | z-score [7] 0.03
0.34: z-score [11, 20]
7790 and 8210: cell count [6, 17]
1.64: SSMD [10]

CCN(CC)CCCC(C)Nc1nc(C)cc(Nc2ccc3nc(C)cc(N)c3c2)n1 (configuration not stated)
-2.27: z-score [11, 20]
7010: cell count [10]
7920 and 8660: cell count [6, 17]
8160 and 9370: cell count [6, 18]
3.48: SSMD [10]
inactive: remaining activity [1] 104% | outcome [2] | outcome [13] | outcome [4] | outcome [9] | outcome [14] | outcome [5] | fold change [6, 15] 0.97 and 0.925 | plate-normalised HSF1 focus index [10] 1.21 | z-score [11, 19] -0.488
0.421 and 1.06: fold change [6, 16]
active: z-score [7] 2.71
